Screening data (PubChem BioAssay)
KCNH2 3.1 inh – blocks the human KCNH2 3.1 channel isoform. U2OS KCNH2 3.1, thallium flux FluxOr; hits give low values. activity change, % (tested at about 1.8 µM). actives 0.95% (n = 340,000). AID 720553;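 active = maximum activity change below -70%; inconclusive = maximum activity change from -70% to -50%; inactive = maximum activity change above -50%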;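 also: thallium influx rate constant from kinetic fluorescence after stimulation buffer; % is scaled to controls: 0 for no effect and ±100 for the full control effect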
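Kinetic fluorescence (2 min after stimulation buffer) measures Tl+ influx through KCNH2 3.1 expressed by viral transduction in U2OS cells; the rate constant is normalized against DMSO controls serving as positive and negative references.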
ASM inhibitor – blocks human secretory acid sphingomyelinase. placental ASM, HMU-PC fluorogenic substrate, 60 min. actives 0.006% (n = 340,000). P17405. Potency, µM (series often up to 57.5 µM), without a hit: at the highest dose activity change, negative = inhibition, most hits filed as inhibitors; also: potency is read from the fitted curve at half-maximal effect
Target sequence (P17405 47-631 limits assumed): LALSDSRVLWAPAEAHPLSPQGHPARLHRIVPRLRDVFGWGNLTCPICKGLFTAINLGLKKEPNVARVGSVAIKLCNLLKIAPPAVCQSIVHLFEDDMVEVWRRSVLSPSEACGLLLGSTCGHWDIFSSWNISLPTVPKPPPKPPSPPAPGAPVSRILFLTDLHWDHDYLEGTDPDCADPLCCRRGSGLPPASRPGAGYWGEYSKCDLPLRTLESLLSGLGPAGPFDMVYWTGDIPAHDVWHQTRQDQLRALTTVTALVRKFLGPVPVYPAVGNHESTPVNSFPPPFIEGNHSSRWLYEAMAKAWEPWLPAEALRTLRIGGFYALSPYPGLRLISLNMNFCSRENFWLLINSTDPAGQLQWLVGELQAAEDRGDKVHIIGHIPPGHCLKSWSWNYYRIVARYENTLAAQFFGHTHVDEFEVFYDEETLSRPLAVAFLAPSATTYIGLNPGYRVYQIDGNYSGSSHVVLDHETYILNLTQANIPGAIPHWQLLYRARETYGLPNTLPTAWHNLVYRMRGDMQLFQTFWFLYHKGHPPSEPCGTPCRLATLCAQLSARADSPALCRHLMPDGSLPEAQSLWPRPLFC
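Fluorescence read-out (Ex 386 nm, Em 447 nm) after stopping the reaction at pH 10. Enzyme: ASM from human placenta; substrate HMU-PC0, 9 uM final; 60 min, 37 °C. Compound preincubation 10 min, ambient temperature.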
hERG WT inh – blocks the wildtype human KCNH2 potassium channel | Q12809 | U2OS, BacMam KCNH2, thallium flux FluxOr; hits give low values | activity change, % at 1.84 µM | actives 0.37% (n = 340,000);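 active = maximum activity change below -70%; inconclusive = maximum activity change between -70% and -50%; inactive = maximum activity change above -50%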; also: % is scaled to controls: 0 for no effect and ±100 for the full control effect
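U2OS cells were transduced with wild-type KCNH2 virus (2.03 x 10^8 / mL) for 4 h at room temperature, then cultured overnight at 37 C. Thallium flux was read with FluxOr dye. Rate constants were normalized to DMSO controls.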
p53 reactivation – restores transcriptional activity of mutant p53 | H1299 p53-A138V BP100-luciferase reporter, luminescence, 24 h | Potency, µM (doses to about 92.2 µM), for inactives: at the top dose activity change, positive = activation, usual class: activators | actives 0.063% (n = 320,000); also: potency is read from the fitted curve at half-maximal effect; % of control where 0% means no effect; nearly all actives have a fitted effect of over 45% in size
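p53-null H1299 cells stably carrying temperature-sensitive p53-A138V and a BP100-luciferase reporter were pinned with compounds (4-point, 1:5 series) and held 24 hrs at 37 deg C. Luminescence was read 10 min after detection reagent.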
uPA generation – cell surface uPA generation inhibition | actives 0.31% (n = 330,000) | cell surface uPA generation assay, qHTS | Potency, µM (doses to about 38.3 µM), for the others: at the top dose activity change, negative = inhibition, hits mostly inhibitors; active = well fitted inhibition curve with a large enough effect; inconclusive = small, poorly fitted or top-dose-only effect; inactive = no such curve, though single readings can be large or run the other way; tested in mouse RAW 264.7 cells; also: potency is read from the fitted curve at half-maximal effect; % is scaled to controls: 0 for no effect and ±100 for the full control effect; nearly all actives have a fitted effect of over 55% in size
Mm-Cpn inhibitor – M. maripaludis TRiC chaperonin inhibition. purified Mm-Cpn ATPase, ADP Transcreener TR-FRET. actives 0.031% (n = 330,000). AID 504842. Potency, µM (doses to about 76.9 µM), for the others: top-dose activity, negative = inhibition, most hits filed as inhibitors; also: potency is read from the fitted curve at half-maximal effect; % is scaled to controls: 0 for no effect and ±100 for the full control effect; nearly all actives have a fitted effect of over 80% in size
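Purified archaeal Mm-CPN (25nM final) preincubated 10 min at 37degC with compound, then 10uM ATP for 30 min at 37degC; ADP measured by HTRF Transcreener TR-FRET; buffer 30 mM TRIS pH 7.4, 100mM KCl, 5mM MgCl2, 1mM DTT.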
* marks the source's active call; other numbers are inactive results; i = inactive; ? = inconclusive; · = no result given. Hits are enriched below; roughly 1.4% of the tested compounds scored in any of these assays. Unless noted, calls follow the shape of the dose curve; as a rule, active = well fitted curve in the direction sought with a large enough effect; inconclusive = small, poorly fitted or top-dose-only effect, or another doubt; inactive = no such curve, though single readings can be large; an effect the other way counts as inactive or inconclusive.

SMILES	KCNH2 3.1 inh	ASM inhibitor	hERG WT inh	p53 reactivation	uPA generation	Mm-Cpn inhibitor
Cc1noc(C)c1C(=O)Nc1nc(-c2cc(F)ccc2F)cs1	-134.9*	4.3%	-0.9	?	-0.7%	-22.9%
Cc1ccc(N2CC(C(=O)Nc3nnc(SCC(=O)NCC4CCCO4)s3)CC2=O)cc1C (stereo not given)	16.6	1.5%	-4.4	-13.5%	?	2.0%
CCCn1c(C)cc(C(=O)CSc2nc3ccccc3c(=O)n2Cc2ccco2)c1C	6.3	-0.1%	5.7	25.1µM*	0.8%	0.2%
Cc1onc(-c2ccccc2)c1C(=O)Nc1nc(-c2cc(F)ccc2F)cs1	3.1	-0.1%	7.7	?	2.3%	-5.5%
CCCCC(=O)NC(c1cccc([N+](=O)[O-])c1)c1ccc2cccnc2c1O (stereo not given)	-45.5	-3.5%	-19.6	·	5.01µM*	·
COc1cccc(C(=O)Nc2ccc(-c3nc4ccccc4o3)c(O)c2)c1	-30.8	21.4%	-15.0	6.8%	4.8%	?
CCCCn1nnc(NC(=O)c2sc3cc(Cl)ccc3c2Cl)n1	-5.9	1.3%	-9.4	-0.4%	0.9%	-15.2%
Cc1ccc(C(=O)NCc2ccc3c(c2)OCO3)cc1S(=O)(=O)N1CCCCC1	-13.6	2.0%	-91.0*	-5.2%	6.8%	-3.1%
NC(=O)C1CCN(c2nc(-c3ccc(N4CCCCC4)nc3)cs2)CC1	·	·	·	·	·	-4.3%
O=C(Cn1cc(C(F)(F)F)ccc1=O)NCCc1ccc(Cl)cc1Cl	-0.2	2.5%	9.0	-12.2%	6.8%	-8.1%
COc1ccc(NC(=O)CNC(=O)c2nn(-c3ccc(OC)cc3OC)c(=O)c3ccccc23)c(OC)c1	-8.4	-3.9%	-9.2	-0.7%	-0.5%	0.6%
O=S(=O)(c1ccccc1)N1CCNc2ccccc21	-121.5*	2.1%	-0.3	·	-2.3%	·
Cc1ccccc1OCC(=O)NCC(=O)N/N=C/c1cccc([N+](=O)[O-])c1	·	·	·	1.5%	·	2.2%
CC(C)CN1CCNC(=O)C1CC(=O)NCCc1ccc(C(F)(F)F)cc1 (stereo not given)	2.4	9.4%	3.1	-1.9%	-0.1%	31.6µM*
CN(C(=O)COC(=O)Cc1ccc(Br)cc1)c1c(N)n(Cc2ccccc2)c(=O)[nH]c1=O	2.0	·	1.4	·	·	·
O=C(Nc1ccc2c(c1)OCCO2)c1ccccn1	1.1	1.1%	-6.3	-7.0%	3.55µM*	-1.4%
CCOC(=O)c1ccc(NC(=O)CSc2nnc(-c3cccs3)n2CC)cc1	-92.5*	-2.4%	2.1	-11.6%	·	-6.7%
C#CCOCCOCCOCCNc1nc(N2CCN(C(=O)[C@H](CCCCN)n3cc(CC(C)O)nn3)CC2)nc(N2CCN(C(=O)[C@H](CCCCN)n3cc(CC(C)O)nn3)CC2)n1 (stereo not given in full)	-76.4*	2.8%	-2.2	-5.4%	-4.3%	-4.9%
Cc1cc(=O)n2c(nc3ccccc32)s1	8.2	·	-7.9	·	·	·
COc1cc(OC)cc(C(=O)Nc2ccc(-c3nc4ccccc4o3)cc2)c1	-111.9*	32.2%	-44.1	-13.1%	3.2%	-17.3%
CN1CCN(CC(O)COC(c2ccc(Cl)cc2)c2ccc(Cl)cc2)CC1 (stereo not given)	-93.9*	-4.7%	8.7	-5.5%	-29.5%	-0.8%
COc1ccc(-c2cc(C)no2)cc1S(=O)(=O)N1CCN(c2ccccc2F)CC1	-14.7	-20.7%	-4.8	-10.2%	0.0%	-1.3%
CCN(C(=O)CSc1nnc(-c2ccccc2Cl)n1N)c1c(N)n(Cc2ccccc2)c(=O)[nH]c1=O	2.2	-1.4%	-4.4	·	3.6%	·
CCn1nc(C(=O)N2CCN(Cc3nc4ccccc4s3)CC2)c2ccccc2c1=O	-1.9	-2.3%	8.7	?	3.7%	-0.4%
CCOc1ccc(CN(C)CC(=O)NCc2ccc(F)cc2)cc1	-103.2*	3.7%	?	-3.5%	-9.5%	1.5%
SMILES	KCNH2 3.1 inh	ASM inhibitor	hERG WT inh	p53 reactivation	uPA generation	Mm-Cpn inhibitor
O=S1(=O)N=C(Nc2ccc(N3CCOCC3)cc2)c2ccccc21	1.9	-0.9%	7.6	2.0%	-18.9%	-1.7%
O=C(NCc1ccccn1)c1ccccc1OCc1ccccc1Cl	5.0	·	7.0	·	·	·
Cc1noc(C)c1S(=O)(=O)N(C)C[C@H]1Oc2c(NC(=O)Nc3ccccc3)cccc2C(=O)N([C@H](C)CO)C[C@@H]1C	9.6	-1.6%	-123.5*	0.5%	8.9%	-3.6%
CC(=O)Nc1ccc(CN2CCC(CO)(CCOc3ccccc3)CC2)cc1	?	-2.7%	51.8	-2.6%	-2.3%	0.1%
Cc1ccc(NC(=O)CNC(=O)c2ccc3c(c2)OCO3)nc1	-21.9	0.3%	11.0	-15.0%	3.2%	2.7%
COc1ccc(C(=O)N/N=C/c2ccc(OC)c(OS(=O)(=O)c3ccccc3)c2)cc1	-195.3*	-15.6%	-150.6*	-13.4%	-3.2%	1.0%
CC(=O)c1ccc(S(=O)(=O)N2Cc3ccccc3CC2C(=O)O)cc1 (stereo not given)	13.7	-4.6%	-9.2	2.1%	1.1%	1.9%
CN(CC(=O)Nc1c(Cl)cccc1Cl)C(=O)c1ccc2ccccc2n1	-6.7	·	-2.1	6.9%	-24.1%	-0.7%
COc1ccccc1-c1c(C)nn2c(N3CCCCCC3)cc(C)nc12	10.9	5.1%	-249.7*	-13.4%	-28.3%	1.0%
COc1ccc(CN2C3CCCC2CC(NC(=O)Nc2cccc(C)c2)C3)cc1 (stereo not given)	-113.6*	-2.3%	-87.2*	-2.6%	-6.9%	-19.4%
N#Cc1ccc(C23OCCN2CCn2c3c3ccccc3[n+]2[O-])cc1 (stereo not given)	20.4	-0.5%	18.1	9.4%	2.24µM*	1.0%
CC(OC(=O)c1cc(Br)ccc1O)C(=O)Nc1ccc(S(=O)(=O)N2CCCC2)cc1 (stereo not given)	-90.9*	7.7%	-2.8	-1.9%	-8.5%	-7.3%
CCCc1ccc(OCC(O)CN2CCN(c3ccccn3)CC2)cc1 (stereo not given)	-76.5*	-5.2%	1.1	0.3%	0.9%	-0.8%
CC(=O)c1ccc(S(=O)(=O)N2CCCC(N(C)CCc3ccccc3)C2)cc1 (stereo not given)	-93.5*	0.7%	?	?	-3.0%	-1.4%
COc1cccc(C(C(=O)NC2CCCC2)N(C(=O)c2ccco2)c2ccc(NC(C)=O)cc2)c1OC (stereo not given)	14.4	0.6%	-3.7	4.3%	-0.1%	1.1%
CCOC(=O)c1c(N/C=C(\C#N)c2nc(-c3ccc(OC(C)=O)cc3)cs2)sc2c1CCC2	4.6	0.4%	-3.7	·	-7.4%	·
O=C(Nc1ccc(CN2CCCCC2)cc1)c1sc2ccccc2c1Cl	-100.1*	-4.5%	-2.5	1.5%	-8.4%	0.5%
CCOc1ccc(N(CC(=O)NC2CCCC2)C(=O)CCC(=O)Nc2nccs2)cc1	10.4	-0.2%	5.0	-3.1%	-3.2%	1.1%
